# Rows were chosen to be rich in hits. Some 9.4% of all compounds tested hit in one or more screens of this group.
# ALDH1A1 block: inhibitors of human aldehyde dehydrogenase 1A1. P00352. 220,000 compounds, 7.3% hits. AID 1030. Potency, µM (top dose mostly 75.3 µM), inactives show at the highest dose activity, negative = inhibition, hits mostly inhibitors. Purified ALDH1A1, NADH fluorescence, propionaldehyde substrate; active means well fitted inhibition curve with a large enough effect, not every such curve was filed as active; inconclusive means small, poorly fitted or top-dose-only effect, or another doubt; inactive means no such curve, though single readings can be large or run the other way;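 further: potency means the concentration at half of the fitted maximal effect; plate controls were no enzyme wells and a reference inhibitor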
# Target sequence (P00352 whole entry, looked up): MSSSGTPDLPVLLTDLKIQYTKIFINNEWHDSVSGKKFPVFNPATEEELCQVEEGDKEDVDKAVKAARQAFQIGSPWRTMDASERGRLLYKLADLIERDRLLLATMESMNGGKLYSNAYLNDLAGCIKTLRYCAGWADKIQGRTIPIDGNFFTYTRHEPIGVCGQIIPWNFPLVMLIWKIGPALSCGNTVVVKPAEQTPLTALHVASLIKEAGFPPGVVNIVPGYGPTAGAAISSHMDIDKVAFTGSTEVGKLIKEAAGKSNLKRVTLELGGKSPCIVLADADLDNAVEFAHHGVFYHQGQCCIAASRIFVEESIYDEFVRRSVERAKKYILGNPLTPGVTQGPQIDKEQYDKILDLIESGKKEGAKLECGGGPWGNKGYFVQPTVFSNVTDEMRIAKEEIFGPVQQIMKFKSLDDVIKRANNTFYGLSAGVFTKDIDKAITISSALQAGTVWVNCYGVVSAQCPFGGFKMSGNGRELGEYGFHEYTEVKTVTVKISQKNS
# HTT cytoprotect: cytoprotection in Huntington HTT-Q103 PC12 cell model | PC12 HTT-Q103 induced, cytoprotection, ATP luminescence, 40 h | Potency, µM (titrated, usually from 56.4 µM), for inactives: cytoprotection (ATP increase), most hits filed as activators | 230,000 compounds, 0.14% hits | AID 1471; further: potency means the concentration at half of the fitted maximal effect; % of control where 0% means no effect; nearly all actives have a fitted effect of over 45% in size
#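 Compounds were screened for protection of PC12 cells against cell death after tebufenozide induction (100 nM final) of mutant Huntingtin exon 1 (Q103) fused to GFP.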
# IMPase Li inh: membrane-permeable IMPase blocker, potentiated with lithium | 210,000 compounds, 0.35% hits | Potency, µM (series often up to 59.4 µM), without a hit: top-dose activity, negative = IMPase inhibition, actives largely listed as inhibitors | CHO-M1 cells, IP1 TR-FRET (IP-One), carbachol + lithium;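 further: IP1 builds up when IMPase is blocked and the TR-FRET signal falls; potency means the concentration at half of the fitted maximal effect; plate controls were basal vehicle for no effect and high inhibitor control for full effect; nearly all actives have a fitted effect of over 50% in size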
#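 Concentration–response in CHO-M1 cells, lithium-potentiated; 30 min at 37C. IP1 detected by competitive TR-FRET after 10 min lysis at RT. Hill-fitted AC50.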
# HttQ103 aggreg: inhibitors of mutant huntingtin aggregate formation in PC12 cells; PC12 HttQ103-GFP aggregates, Acumen cytometry, 40 h; Potency, µM (series often up to 46.1 µM), inactives show at the highest dose activity change, negative = inhibition, usual class: inhibitors; 220,000 compounds, 1.1% hits; AID 1688; further: potency means the concentration at half of the fitted maximal effect; on the % scale 0 is the no-effect control and ±100 the full control effect; nearly all actives have a fitted effect of over 60% in size
#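 Compounds (qHTS titration) were added to PC12 cells expressing an ecdysone-driven HTT exon 1 Q103–GFP fusion after induction with 100 nM tebufenozide. Aggregate formation was measured as GFP objects in cell lysates.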
# HPGD inh: HPGD (human) dehydrogenase inhibition; P15428; purified HPGD, NADH fluorescence kinetic, PGE2 substrate; Potency, µM, inactives show at the top dose activity change, negative = inhibition, most hits filed as inhibitors; 150,000 compounds, 4.3% hits; active means well fitted inhibition curve with a large enough effect, not every such curve was filed as active; inconclusive means small, poorly fitted or top-dose-only effect, or another doubt; inactive means no such curve, though single readings can be large or run the other way; further: potency means the concentration at half of the fitted maximal effect; on the % scale 0 is the no-effect control and ±100 the full control effect
#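 20 nM HPGD preincubated 15 min at room temperature with compound in 50 mM Tris-HCl pH 8, 0.01% Tween 20. Started with 1 mM NAD+ and 30 uM prostaglandin E2; NADH fluorescence (360/450 nm) read 5 times over 30-s intervals, last minus first.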
# IMPase cell inh: cell-permeable inhibitors of inositol monophosphatase (IMPase); AID 901; CHO-M1 cells, IP1 accumulation, HTRF TR-FRET ratio; P97697; inhibition (IP1 accumulation), % at 46.1 µM; 120,000 tested, under 10 active; active means well fitted curve in the direction sought with a large enough effect in the signal ratio, not every such curve was filed as active; inconclusive means small, poorly fitted or top-dose-only effect, or a change in a side signal; inactive means no such curve, though single readings can be large or run the other way; the % refers to the signal ratio;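 further: cells stimulated with carbachol in lithium chloride buffer; plate controls were DMSO basal wells for no effect and reference inhibitor wells for full effect; higher means more IMPase inhibition seen as more IP1 and lower FRET ratio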
# Target sequence (P97697 whole entry, looked up): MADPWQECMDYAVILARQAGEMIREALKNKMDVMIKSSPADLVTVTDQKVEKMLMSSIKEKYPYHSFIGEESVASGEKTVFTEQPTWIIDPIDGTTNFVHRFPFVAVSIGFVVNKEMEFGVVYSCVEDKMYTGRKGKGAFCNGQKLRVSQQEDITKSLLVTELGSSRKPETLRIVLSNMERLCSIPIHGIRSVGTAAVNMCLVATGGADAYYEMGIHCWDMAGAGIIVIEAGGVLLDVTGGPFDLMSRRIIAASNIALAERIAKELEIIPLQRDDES
#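 Measured: the HTRF emission ratio (665/620 nm) plus the 620 nm donor channel, each fitted to the Hill equation to give AC50. Cells were CHO-M1 given compounds up to 46 uM and a 30 min carbachol stimulation at 37C.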
# Starred values were filed as active, the others as inactive; ? = inconclusive; · = not tested or not shown; [ ] = dose if it differs, or a comment. Unless noted, the call rests on the fitted dose curve; in most records, active means well fitted curve in the direction sought with a large enough effect; inconclusive means small, poorly fitted or top-dose-only effect, or another doubt; inactive means no such curve, though single readings can be large; an effect the other way counts as inactive or inconclusive.
SMILES,ALDH1A1 block,HTT cytoprotect,IMPase Li inh,HttQ103 aggreg,HPGD inh,IMPase cell inh
Cn1ccnc1SCC(=O)c1ccc(Br)cc1,3.5µM*,-20%,-10%[38.3 µM],32%,?,7
CCCNC(=O)OC[C@@H]1O[C@H](CCO/N=C(\C)CCN2CCCCc3nc(C)c(C)cc32)C=C[C@@H]1Oc1ccc(OC)cc1,-8%[13.5 µM],2%[10 µM],·,·,·,·
COC(=O)c1cc(=O)nc2sc3cc(OC)ccc3n12,16µM*,8%[1.9 µM],6%,-12%,-9%,2
Cc1cc(NS(=O)(=O)c2ccc(NC(=O)c3ccc(Br)o3)cc2)nc(C)n1,?,4%,-4%,9%,·,·
O=C(O)/C=C/C(=O)Nc1ccccc1-c1ccccc1,?,-22%,-6%[38.3 µM],-5%,28µM*,3
Cc1cc(NCCc2ccccc2F)n2ncnc2n1,?,-6%,11%,-9%,·,·
Cc1noc(C)c1-c1ccc2ncnc(Nc3ccc(F)cc3)c2c1,-15%,-67%,-11%,·,·,·
N#CC(c1ccncc1)(c1ncc(C(F)(F)F)cc1Cl)N1CCOCC1 (stereo not drawn),0.4µM*,-9%,19%,-26%,·,·
CCOC(=O)c1[nH]c2c(c1C)C(=O)CC(c1ccco1)C2 (stereo not drawn),?,-45%,19%[38.3 µM],?,-19%,2
CC1(C)CC(=O)C2=C(C1)OC(N)=C(C#N)C21C(=O)N2CCCc3cccc1c32 (stereo not drawn),7.1µM*,15%[0.074 µM],15%[38.3 µM],4%,-9%,2
O=C(c1cccc(C(F)(F)F)c1)N1CCCCCC1,12%,27%[10 µM],3%,-28%,?,-3
COc1ccc(CN(CCC#N)C(=S)NC(=O)c2ccccc2)cc1,25µM*,17%,-14%[38.3 µM],-4%,-13%,-16
Cc1cccc(Nc2nnc(SCC(=O)Nc3ccccc3[N+](=O)[O-])s2)c1C,1.3µM*,25%[10 µM],-12%,-6%,?,·
C=CC(C1=CC(=O)C(OC)=CC1=O)c1ccc(OC)cc1 (stereo not drawn),?,·,12%,·,?,·
O=C(NCc1ccco1)c1sc2cc(Cl)ccc2c1Cl,20µM*,1%[10 µM],6%,-1%,16µM*,?
Cc1ccc(-c2nc(CN3CCCCC3CCN3CCCC3=O)c(C)o2)o1 (stereo not drawn),2%,4µM*,14%,24%[9.22 µM],·,·
CCOC(=O)N/N=C1/C[C@@H](O)[C@@H](O)[C@@H]2[C@@H]3C(=O)N(Cc4ccccc4)C(=O)[C@H]3CC[C@@H]12,6%[13.5 µM],-38%[10 µM],·,·,·,·
O=C(c1cnc2nc3ccccc3n2c1)c1cc(F)ccc1O,4.5µM*,-50%,-5%,-8%,·,·
COCCNC(=O)/C(C#N)=C/c1cc(C)n(-c2ccc(C)cc2)c1C,5.6µM*,-12%[10 µM],17%,7%[9.22 µM],·,·
CC(C)C=O,-15%,-6%,-8%,·,-5%,·
Cc1ccc(C)c(NC(=O)CN(C)C(=O)CCN2C(=O)c3ccccc3C2=O)c1,2%,-80%,·,14µM*,·,-7
O=C(NCc1ccncc1)Nc1cccc([N+](=O)[O-])c1,7%,2%[10 µM],-1%,-6%[9.22 µM],·,·
CCc1ccc(NC(=O)c2ccc(C3SCC(=O)N3CCc3ccccc3)cc2)cc1 (stereo not drawn),?,-54%,50%[38.3 µM],-24%,-7%,6
Cn1nc(SCC(=O)O)sc1=S,3%,-3%,-5%[38.3 µM],4%,14µM*,-2
COc1ccccc1CN1CCC2(CC1)CCN(C(=O)c1c(C)noc1C)CC2,16%,25%,27%,·,-1%,·
SMILES,ALDH1A1 block,HTT cytoprotect,IMPase Li inh,HttQ103 aggreg,HPGD inh,IMPase cell inh
CCOc1ccc(NC2=C(OC)C(=O)c3ccccc3C2=O)cc1,3.2µM*,-60%[10 µM],46%,?,20µM*,·
Cc1ccc(C(CC(=O)N2CCOCC2)c2ccco2)cc1 (stereo not drawn),?,-4%[10 µM],21%[38.3 µM],13%,20µM*,-5
COc1ccc(-c2csc(NC(=O)CSc3nnc(Nc4ccccc4C)s3)n2)cc1,25µM*,-22%,-4%,-8%[9.22 µM],·,·
COC(=O)CN1C(=O)S/C(=C/c2ccc(N3CCCCC3)o2)C1=O,0.28µM*,-32%,18%[38.3 µM],?,-11%,-3
Cc1cccc(N/C=C(\[N+](=O)[O-])S(=O)(=O)c2ccccc2)c1C,25µM*,0%[10 µM],-1%,-1%,·,·
O=C(NC(=S)Nc1ccccc1C(F)(F)F)c1ccccc1F,4%,5%,2%,17%,·,·
CCCCc1nc2c(c3c1C[C@H](C)OC3)CN(S(=O)(=O)c1ccc(C#N)cc1)CC2,14%[13.5 µM],-33%[10 µM],9%,·,-4%,·
CC(C)CNC(=O)c1nc(-c2ccccc2)n(-c2ccccc2)n1,13µM*,-20%,11%[38.3 µM],4%,-2%,5
CC(=O)O[C@@H]1CC2C(C)(C)C(=O)C=C[C@]2(C)C2CC[C@]3(C)C(=CC[C@H]3C3CO[C@@H](C(C)(C)O)[C@H](O)C3)[C@@]21C (stereo partly drawn),2%,12%,12%,·,-9%,·
Cc1ccccc1-c1ccc(=O)n(CC(=O)Nc2ccc(N3CCOCC3)cc2)n1,-1%,-11%,8%[38.3 µM],-4%,-5%,-3
Cc1ccc2occ(/C=N/O)c(=O)c2c1,?,-5%,-3%[38.3 µM],1%,-18%,2
CN(C(=S)NC(=O)CCCOc1ccc(Cl)cc1Cl)c1ccccc1,18µM*,-23%,48%[38.3 µM],4%,11µM*,2
Clc1nc(Cl)nc(N(c2ccccc2)c2ccccc2)n1,?,10%[10 µM],-6%,17%,-9%,·
CCOC(=O)c1ccc(NC(=O)COc2ccc(S(=O)(=O)NC(C)CC)cc2)cc1 (stereo not drawn),-2%,-3%,15%[38.3 µM],-6%,-10%,16
COC(=O)c1ccc(C(NC(=O)OCc2ccccc2)/C(=C/[C@@H](C)C(=O)N(C)Cc2cccnc2)c2cccnc2)cc1 (stereo partly drawn),0%,-1%,-1%,·,-3%,·
CCc1cccc(C)c1NC(=S)N(CCN(C)C)C(C)c1ccco1 (stereo not drawn),·,18%[10 µM],·,-27%[9.22 µM],·,·
Cc1nc2ncnn2c(C)c1CCC(=O)Nc1ccc(S(=O)(=O)N2CCCCCC2)cc1,6.3µM*,-4%,23%[38.3 µM],-12%,16µM*,-8
CCOC(=O)c1cnc(SCC(=O)Nc2sc(C)c(C)c2C#N)nc1N,32µM*,-11%[10 µM],-5%[38.3 µM],15%,-6%,1
O=C(c1ccc(C#CC2(O)CCCCC2)cc1)N1CCOCC1,-11%,-7%,32%[38.3 µM],-7%,14µM*,?
Cc1ccc(/C=C2\SC(=S)N(/N=C/c3cc([N+](=O)[O-])ccc3O)C2=O)o1,7.1µM*,-3%,25%,-22%,·,·
CCCNC(=O)c1ccc2snnc2c1,?,-11%[10 µM],0%,17%,-16%,?
Cc1cc(N2CCN(c3ccccc3)CC2)n2nnnc2n1,-12%,18%,28%[38.3 µM],5%,-7%,17
